Assay outcomes from PubChem BioAssay.
An excerpt weighted towards active compounds, which were near 21% of everything screened.
Pf growth 96h: P. falciparum growth inhibition at 96 hours. Potency, µM (highest dose often 28.7 µM), without a hit: at the highest dose activity change, negative = inhibition, actives largely listed as inhibitors. P. falciparum luciferase reporter growth, 96 h. hit rate 6.9% among 320,000; active = well fitted inhibition curve with a large enough effect; inconclusive = small, poorly fitted or top-dose-only effect, or another doubt; inactive = no such curve, though single readings can be large or run the other way; note: potency is the fitted concentration of half-maximal effect; % is set by controls: 0 for no effect and ±100 for the full control effect
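Compounds incubated with erythrocytes infected by luciferase-expressing P. falciparum (2% hematocrit, 0.05% parasitemia final) for 96 hours, 37 C in 5% CO2. Growth inhibition scored as decreased luciferase luminescence.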
Shiga inhibitor: inhibitors of Shiga toxin in Vero cells; AID 2315; Vero cells, Shiga toxin protein synthesis inhibition reporter; hit rate 9.2% among 290,000; inhibition, % at 38.7 µM; in the data active = inhibition mostly above about 28%, no sharp cut-off; inactive = mostly below about 43%; note: 0% is about no effect
Pf growth 48h: inhibits P. falciparum growth in the first generation, 48 h. P. falciparum luciferase growth in erythrocytes, 48 h. Potency, µM (top dose mostly 28.7 µM), inactives show at the highest dose activity change, negative = inhibition, most hits filed as inhibitors. hit rate 5.9% among 310,000; active = well fitted inhibition curve with a large enough effect; inconclusive = small, poorly fitted or top-dose-only effect, or another doubt; inactive = no such curve, though single readings can be large or run the other way; note: potency is the fitted concentration of half-maximal effect; % is set by controls: 0 for no effect and ±100 for the full control effect
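A one-generation exposure of luciferase-tagged malaria parasites in RPMI 1640/Albumax erythrocyte culture, 37 C and 5% CO2. Inhibition is inferred from decreased luminescence after adding detection reagent.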
NS1 inh: blocks influenza NS1 protein function. Potency, µM (top dose mostly 46.1 µM), inactives show top-dose activity, positive = more growth. hit rate 0.4% among 270,000. AID 2326; note: potency is the fitted concentration of half-maximal effect; actives are rising curves; nearly all actives have a fitted effect of over 50% in size
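Growth recovery, yeast-based: influenza A NS1 expressed in S. cerevisiae causes slow growth, and suppressors are detected by OD600. The parent strain without NS1 is used as positive control.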
CHX counter: affects cycloheximide protein synthesis inhibition readout, counter-screen; hit rate 12% among 300,000; max response, %; cell reporter, cycloheximide protein synthesis inhibition counterscreen; in the data active = max response mostly above about 13%, no sharp cut-off; inactive = mostly below about 14%; note: read at 38.3 µM for the half of the compounds with a filed dose; 0% is about no effect
SARS PLP yeast: SARS-CoV PLP inhibition in yeast; hit rate 0.19% among 330,000; Potency, µM (series often up to 32.9 µM), for the others: at the highest dose activity, positive = growth rescue, actives largely listed as activators; S. cerevisiae expressing SARS-CoV PLpro, growth rescue; note: potency is the fitted concentration of half-maximal effect; 0% is about no effect; nearly all actives have a fitted effect of over 55% in size
The depositor's hits bear a star; i = inactive; ? = inconclusive; . = no result given; + = active, no number; ! = a repeat was not active; [ ] = remark or other dose. Unless noted, calls come from the whole dose curve.

SMILES | Pf growth 96h | Shiga inhibitor | Pf growth 48h | NS1 inh | CHX counter | SARS PLP yeast
O=C(COc1ccc(Cl)cc1)Nc1ccc(N2CCN(C(=O)c3ccco3)CC2)cc1 | 12µM* | -18 | ? | -3% | 4 | -2%
CCN(CC)CCCN1CC(O)=C(c2nc3ccccc3s2)C1=N | . | -11 | ? | 3% | -4 | -2%
CN(C(=O)CNC(=O)c1ccc(Br)o1)C1CCCCC1 | ? | 78* | 38% | 6% | 21* | -2%
CC(=O)c1cccc(N(CC(=O)Nc2ccc(F)cc2F)S(C)(=O)=O)c1 | 17% | 51* | 30% | -6% | 30* | .
CCOC(=O)Cc1c(C)c2c(O)cc(O)cc2oc1=O | ? | 24 | -3% | 8% | 0 | -1%
COc1ccccc1NC(=O)NNC(=O)c1cc2ccccc2cc1O | 48% | 101* | 20% | 13% | 26* | 3%
Cc1cccc(S(=O)(=O)c2c(N)n(/N=C/c3ccco3)c3nc4ccccc4nc23)c1 | -19%[5.75 µM] | -12 | 8.3µM* | ? | -1 | 7%
COc1cc2c(cc1OC)[C@@H]1O[C@](c3ccsc3)(C2)Oc2cc(C)n(-c3ccccc3)c(=O)c21 | 1.5µM* | i | 2%[5.75 µM] | -1% | -1 | -1%[6.58 µM]
COc1ccc(NC(=S)N/N=C/c2cccn2Cc2ccc(F)cc2)cc1 | -2% | 46* | ? | . | 11 | 2%
COc1ccc(CCN(C)CCCC(C#N)(c2cc(OC)c(OC)c(OC)c2)C(C)C)cc1OC (stereo not drawn) | 5.2µM* | 20 | 12µM* | 2% | 8 | 0%
COc1ccc(O)cc1 | ? | . | -7% | . | . | -7%
Cc1csc(NC(=O)c2cc(-c3ccccc3)nc3ccccc23)n1 | ? | -11 | ? | ? | -1 | -5%
c1ccc(-c2nc3cc4ccccc4cc3[nH]2)nc1 | -24% | 7 | -37% | -2% | 1 | -28%
Cc1ccccc1C(=O)N1CCN(C(c2ccccc2)c2ccccc2)CC1 | 5.9µM* | -6 | 10µM* | -5% | -2 | -4%
COC(=O)N/N=C/c1c(C)c(C(=O)c2ccc(F)cc2)n2ccccc12 | ? | -11 | -20% | 10% | -3 | 6%
CCOC(=O)Cc1csc(NC(=O)COc2ccc(C)cc2)n1 | 97% | 11 | ? | -4% | 10 | -4%
CN(C)c1cc[n+](CC(=O)N2CCCc3ccccc32)cc1 | ? | -7 | 5.2µM* | . | -1 | -4%
Cn1c(NC(=O)/C=C/c2c(F)cccc2Cl)cc(=O)n(C)c1=O | ? | 29 | ? | . | 1 | -3%
Cn1nc(-c2ccc(Cl)cc2)c2cc(C(=O)N3CCC(N4CCCCC4)CC3)sc21 | . | . | . | -11% | . | .
CCOC(=O)NC(=S)Nc1ccc(C(C)(C)C)cc1Br | ? | 25 | ? | 2% | 22* | -5%
CCCCOc1ccc(-c2cn3ccccc3n2)cc1[N+](=O)[O-] | -45% | 103* | 77% | -11% | 62* | -31%
N=c1c(C(=O)NCc2ccccc2)cc2c(=O)n3ccccc3nc2n1CCCN1CCOCC1 | -14% | -3 | 5.9µM* | -12% | -5 | 3%
Cc1ccc(-n2nnnc2SCC(=O)Nc2ccccc2-c2ccccc2)cc1C | 4.7µM* | 5 | -16% | 10% | 3 | -4%
CC(C)C(=O)Nc1nc(-c2ccc([N+](=O)[O-])cc2)cs1 | 91% | 40 | 35% | 2% | 19 | 1%
Cc1ccc(OCCC(=O)NNC(=O)c2ccccc2F)cc1 | -15% | . | -17% | . | . | -15%
SMILES | Pf growth 96h | Shiga inhibitor | Pf growth 48h | NS1 inh | CHX counter | SARS PLP yeast
COc1cc(C2NCC(c3ccc(Cl)cc3Cl)c3c2[nH]c2ccccc32)cc(OC)c1OC (stereo not drawn) | 12µM* | -6 | 13µM* | -35% | -1 | -16%
COc1cccc(NC(=O)c2ccc3nsnc3c2)c1 | 42% | 78* | 141% | -16% | 28* | -8%
N/C(=N\OC(=O)Oc1ccccc1)c1ccc(Cl)cc1 | 0% | -13 | . | 11% | -3 | -1%
Cc1ccccc1C(=O)NC(C(N)=O)P(=O)(OC(C)C)OC(C)C (stereo not drawn) | 4% | -10 | 0% | 2% | 1 | -1%
CN(C)S(=O)(=O)N1CCC(Oc2cccc(C(=O)N3CCSCC3)c2)CC1 | ? | 9 | -26% | 1% | -1 | -3%
Cc1ncsc1CCC(=O)N1CCCC(Nc2ccc(F)c(F)c2)C1 (stereo not drawn) | 12µM* | -13 | 0% | 5% | 1 | -1%
CCOC(=O)N/N=C/c1ccc(C)o1 | 36% | 5 | 11% | 8% | 2 | 3%
O=C(Nc1ccc(N2CCCC2)cc1)c1cc(Cl)ccc1Cl | ? | . | 30% | 2% | 13* | 1%
COc1ccc(/C(C)=N/NC(=S)Nc2cc(C)ccc2C)cc1 | ? | -9 | 0% | -2% | -3 | -3%
COc1ccc(Cl)cc1N(C(C)C(=O)NC1CCCC1)S(C)(=O)=O (stereo not drawn) | 10% | 4 | -18% | 1% | -4 | 1%
COC(=O)C1C(=O)c2c([nH]c(C(=O)OCCOC(C)C)c2C)CC1C (stereo not drawn) | . | 35 | . | 4% | 16* | 0%
COc1ccc(-c2cc(C(=O)OCC(=O)c3c(N)n(C)c(=O)n(C)c3=O)c3ccccc3n2)cc1 | 40% | 3 | 21% | . | -2 | 0%
O=C(Nc1cccc(-c2nn[nH]n2)c1)c1ccc(Br)s1 | ? | -24 | 19% | -13% | 23* | -3%
C=CCNc1oc(-c2ccc(-c3ccccc3)cc2)nc1C#N | . | . | . | . | . | 9%
CC(C)(C)c1nc2ccccc2[nH]1 | 25% | 13 | . | 3% | 1 | 9%
CN1c2ccc([N+](=O)[O-])cc2N(C)C1(C)c1ccccc1 (stereo not drawn) | i | -9 | 12µM* | 12% | -2 | 1%
Cc1ccc(-n2ncc3c2CCCC3NC(=O)CCCN2CCCCC2=O)cc1C (stereo not drawn) | 13µM* | 6 | -6% | -14% | 14 | 1%
O=C(NCCN1CCCCC1)/C(=C/c1ccco1)NC(=O)c1ccccc1 | 6.6µM* | 14 | 2% | 5% | -5 | 2%
Cc1ccc(Nc2nc(N)nc(CCl)n2)cc1 | ? | 96* | ? | 4% | 75* | 0%
Nc1c(NC(=O)CC[n+]2ccccc2)cccc1[N+](=O)[O-] | 73% | 96* | 93% | 12% | 46* | 6%
Cc1ccc(-c2cc(-c3ccc(C)cc3)[n+](C)o2)cc1 | 0.37µM* | -1 | 1.2µM* | 1% | -3 | -6%
CCOC(=O)c1oc2nc(CC(C)C)c3c(c2c1N)CCC3 | 7.4µM* | -9 | ? | 4% | -3 | -2%
CCCNC(=O)c1ccc2c(c1)ncn2-c1ccccc1OC | 89% | 20 | ? | -5% | 12* | 1%
CCCCn1c(=O)c2c(O)cc(=O)oc2c2ccccc21 | ? | 7 | 42% | -76% | 1 | -5%
